# Assay results reported in the supplement of paper PMC8728848.
# The sample as a whole holds a higher share of the strongest signals than the screen did.
# B1: CVN-E41G (protein)
# chain: MHHHHHHENLYFQSGNFSQACYNSAIQGSVLTSTCIRTNGGYNTSSIDLNSVIANVDGSLKWQGSNFIETCRNTQLAGSSELAAECKTRAQQFVSTKINLDDHIAAIDGTLKYE
# How the values were obtained:
# Experiment in all cases: glycan array binding signal (z-score within array); higher = stronger binding
# Conditions in all cases: glycan notation: IUPAC condensed, linker removed; mutation: E41A
# [1] = target: Fuc(a1-2)Gal(b1-3)GalNAc(a1-3)[Fuc(a1-2)]Gal(b1-4)GlcNAc
# Summary of the method: (§1)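 Arrays were curated from the Consortium for Functional Glycomics database, 3228 in total, and kept only where the protein sequence was available. Binding is expressed as a within-array Z-score. This score was averaged across arrays of the same protein sequence at different concentrations or buffers and across linkers, and negative values can be read as non-binding.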
# [2] = target: Fuc(a1-2)Gal(b1-4)GlcNAc(b1-2)Man
# Summary of the method: as §1
# [3] = target: Fuc(a1-2)Gal(b1-4)GlcNAc(b1-3)GalNAc
# Summary of the method: as §1
# [4] = target: Fuc(a1-2)[Gal(a1-3)]Gal(b1-4)[Fuc(a1-3)]Glc
# Summary of the method: as §1
# [5] = target: Fuc(a1-2)[GalNAc(a1-3)]Gal(b1-3)GlcNAc
# Summary of the method: as §1
# [6] = target: Fuc(a1-2)[GalNAc(a1-3)]Gal(b1-4)GlcNAc(b1-2)Man(a1-3)[Fuc(a1-2)[GalNAc(a1-3)]Gal(b1-4)GlcNAc(b1-2)Man(a1-6)]Man(b1-4)GlcNAc(b1-4)[Fuc(a1-6)]GlcNAc
# Summary of the method: as §1
# [7] = target: Fuc(a1-2)[GalNAc(a1-3)]Gal(b1-4)GlcNAc(b1-3)Gal(b1-4)GlcNAc(b1-3)Gal(b1-4)GlcNAc
# Summary of the method: as §1
# [8] = target: Fuc(a1-2)[GalNAc(a1-4)]Gal(b1-4)GlcNAc
# Summary of the method: as §1
# [9] = target: Fuc(a1-3)[Gal(b1-4)]GlcNAc
# Summary of the method: as §1
# [10] = target: Fuc(a1-3)[Gal3S(b1-4)]Glc
# Summary of the method: as §1
# [11] = target: Gal(a1-2)Gal
# Summary of the method: as §1
# [12] = target: Gal(a1-3)Gal(b1-3)GlcNAc
# Summary of the method: as §1
# [13] = target: Gal(a1-3)Gal(b1-3)[Fuc(a1-4)]GlcNAc(b1-2)Man(a1-3)[Gal(a1-3)Gal(b1-3)[Fuc(a1-4)]GlcNAc(b1-2)Man(a1-6)]Man(b1-4)GlcNAc(b1-4)GlcNAc
# Summary of the method: as §1
# [14] = target: Gal(a1-3)Gal(b1-4)[Fuc(a1-3)]GlcNAc
# Summary of the method: as §1
# [15] = target: Gal(a1-4)Gal(b1-4)GlcNAc(b1-2)Man(a1-3)[Gal(a1-4)Gal(b1-4)GlcNAc(b1-2)Man(a1-6)]Man(b1-4)GlcNAc(b1-4)GlcNAc
# Summary of the method: as §1
# [16] = target: Gal(b1-3)GalNAc(b1-3)Gal(a1-4)Gal(b1-4)Glc
# Summary of the method: as §1
# [17] = target: Gal(b1-3)GalNAc(b1-4)Gal(b1-4)Glc
# Summary of the method: as §1
# [18] = target: Gal(b1-3)GlcNAc(b1-2)Man(a1-3)[Gal(b1-3)GlcNAc(b1-2)Man(a1-6)]Man(b1-4)GlcNAc(b1-4)GlcNAc
# Summary of the method: as §1
# [19] = target: Gal(b1-3)GlcNAc(b1-6)Gal(b1-4)GlcNAc
# Summary of the method: as §1
# [20] = target: Gal(b1-4)GlcNAc(b1-2)Man(a1-3)[Gal(b1-4)GlcNAc(b1-2)Man(a1-6)]Man(b1-4)GlcNAc(b1-4)GlcNAc
# Summary of the method: as §1
# [21] = target: Gal(b1-4)GlcNAc(b1-2)Man(a1-3)[GlcNAc(b1-4)][Gal(b1-4)GlcNAc(b1-2)Man(a1-6)]Man(b1-4)GlcNAc(b1-4)GlcNAc
# Summary of the method: as §1
# [22] = target: Gal(b1-4)GlcNAc(b1-3)Gal(b1-4)GlcNAc(b1-2)[Gal(b1-4)GlcNAc(b1-3)Gal(b1-4)GlcNAc(b1-6)]Man(a1-6)[Gal(b1-4)GlcNAc(b1-3)Gal(b1-4)GlcNAc(b1-2)Man(a1-3)]Man(b1-4)GlcNAc(b1-4)GlcNAc
# Summary of the method: as §1
# [23] = target: GalNAc(a1-3)Gal
# Summary of the method: as §1
# [24] = target: GalNAc(a1-3)GalNAc
# Summary of the method: as §1
# [25] = target: GlcNAc(a1-4)Gal(b1-4)GlcNAc
# Summary of the method: as §1
binder,measurement,setting,value
B1,glycan array binding signal (z-score),[1],-0.16
same,glycan array binding signal (z-score),[2],-0.09
same,glycan array binding signal (z-score),[3],-0.19
same,glycan array binding signal (z-score),[4],-0.145
same,glycan array binding signal (z-score),[5],-0.168
same,glycan array binding signal (z-score),[6],1.61
same,glycan array binding signal (z-score),[7],-0.123
same,glycan array binding signal (z-score),[8],-0.221
same,glycan array binding signal (z-score),[9],-0.194
same,glycan array binding signal (z-score),[10],-0.171
same,glycan array binding signal (z-score),[11],-0.221
same,glycan array binding signal (z-score),[12],-0.192
same,glycan array binding signal (z-score),[13],1.41
same,glycan array binding signal (z-score),[14],-0.243
same,glycan array binding signal (z-score),[15],0.1
same,glycan array binding signal (z-score),[16],-0.198
same,glycan array binding signal (z-score),[17],-0.211
same,glycan array binding signal (z-score),[18],0.128
same,glycan array binding signal (z-score),[19],-0.121
same,glycan array binding signal (z-score),[20],-0.227
same,glycan array binding signal (z-score),[21],-0.238
same,glycan array binding signal (z-score),[22],0.189
same,glycan array binding signal (z-score),[23],-0.219
same,glycan array binding signal (z-score),[24],-0.252
same,glycan array binding signal (z-score),[25],-0.214
